Screens: PubChem BioAssay, National Center for Advancing Translational Sciences (NCATS)
The list is not random: actives were taken first. Their share in the collection is about 0.086%.
MBNL1-CUG inh – MBNL1-poly(CUG) RNA binding inhibition; Q9NR56; TR-FRET MBNL1-His/biotin-(CUG)12 binding, 665/545 ratio; 0.036% of 280,000 active; AID 2675; Potency, µM (doses to about 57.5 µM), inactives show at the highest dose activity change, negative = inhibition, most hits filed as inhibitors; active means well fitted inhibition curve with a large enough effect in the signal ratio, with a control signal flat, not every such curve was filed as active; inconclusive means small, poorly fitted or top-dose-only effect, or effect the other way, or a change in a side signal; inactive means no such curve, though single readings can be large or run the other way; the % refers to the signal ratio; further: potency means the concentration at half of the fitted maximal effect; on the % scale 0 is the no-effect control and ±100 the full control effect
Target sequence (Q9NR56 whole entry, looked up): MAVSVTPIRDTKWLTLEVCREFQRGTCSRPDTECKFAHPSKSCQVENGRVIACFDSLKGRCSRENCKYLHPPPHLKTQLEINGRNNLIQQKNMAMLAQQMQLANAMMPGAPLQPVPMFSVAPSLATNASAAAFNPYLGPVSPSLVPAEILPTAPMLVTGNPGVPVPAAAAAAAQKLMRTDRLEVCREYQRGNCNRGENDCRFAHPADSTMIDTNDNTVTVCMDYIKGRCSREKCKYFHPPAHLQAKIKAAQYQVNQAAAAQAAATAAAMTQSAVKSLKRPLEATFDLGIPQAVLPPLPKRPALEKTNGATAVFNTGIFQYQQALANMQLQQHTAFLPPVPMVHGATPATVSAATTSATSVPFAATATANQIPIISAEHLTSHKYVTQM
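MBNL1-His + Biotin-(CUG)12, cpd titration 92 nM–58 uM; Tb anti-His Ab 0.055 ng/ul, SA-XL665 5 nM (final); 60 min RT; ratiometric 665/545 nm, Ex 340 nm; normalized to buffer and full-complex controls.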
CBFb RUNX1 block – inhibitors of human CBF-beta and RUNX1 interaction. 230,000 tested, under 10 active. AlphaScreen CBFb-His/RUNX1-biotin binding, biochemical. Q01196+Q13951. Potency, µM (titrated, usually from 59.8 µM), for inactives: top-dose activity, negative = inhibition, hits mostly inhibitors; further: % of control where 0% means no effect
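Inhibition was taken as any reduction in AlphaScreen signal from the CBF-beta–RUNX1 pair (His and biotin tags, 30 nM each), measured after compound (15 min) and bead (90 min) incubations at room temperature.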
TCR act – T cell receptor activation; primary human leukocytes, anti-CD3, IL-2 HTRF, 48 h; Potency, µM (series often up to 9.22 µM), for the others: at the top dose activation of IL-2 secretion, actives largely listed as activators; 330,000 tested, under 10 active; further: % of control where 0% means no effect
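1) Mix primary human leukocytes, a-CD3 beads and compound. 2) Incubate 48 hr. 3) Add HTRF IL-2 reagents (a-IL-2-K, a-IL-2-d2).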
Integrin act MD – activators of alpha7 integrin expression for muscular dystrophy; 0.064% of 350,000 active; Potency, µM (top dose mostly 38.3 µM), without a hit: at the highest dose activation, usual class: activators; AID 624291; alpha7betagal myoblasts, beta-gal FDG fluorescence, 48 h;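 further: potency means the concentration at half of the fitted maximal effect; 100% = response of the positive control SU9516; nearly all actives have a fitted effect of over 60% in size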
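alpha7betagal+/- myoblasts (passage 13, 250/well) treated 48 h at 37C with compounds at 1:260 dilution of DMSO stock. Lysed, then beta-galactosidase activity read as FDG fluorescence (ex 480/em 540) after 30 min, with pre-read for autofluorescence.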
MBNL1-CUG FRET – blocks human MBNL1 binding to CUG repeat RNA, TR-FRET validation; shares compounds with MBNL1-CUG inh; TR-FRET MBNL1-His / biotin-(CUG)12 binding, 60 min; Potency, µM (titrated, usually from 57.6 µM), for the others: at the highest dose activity change, negative = inhibition, hits mostly inhibitors; 50% of 140 active; AID 493199
MBNL1 AlphaScrn – MBNL1-CUG RNA binding inhibition, AlphaScreen validation; shares compounds with MBNL1-CUG inh; AlphaScreen MBNL1-His / biotin-(CUG)12 binding; Potency, µM (top dose mostly 57.7 µM), for the others: at the highest dose activity, negative = inhibition, hits mostly inhibitors; 30% of 140 active; AID 493205
MBNL1 HTRF CS – counter-screen for MBNL1-poly(CUG) RNA binding inhibitors | 20% of 120 active | shares compounds with MBNL1-CUG inh | Potency, µM (top dose mostly 57.6 µM), without a hit: top-dose activity, negative = inhibition, usual class: inhibitors | His-Menin/biotin-MLL peptide TR-FRET counterscreen
Starred values were filed as active, the others as inactive; ? = inconclusive; / = not tested or not shown. Unless noted, the call rests on the fitted dose curve; in most records, active means well fitted curve in the direction sought with a large enough effect; inconclusive means small, poorly fitted or top-dose-only effect, or another doubt; inactive means no such curve, though single readings can be large; an effect the other way counts as inactive or inconclusive.

SMILES	MBNL1-CUG inh	CBFb RUNX1 block	TCR act	Integrin act MD	MBNL1-CUG FRET	MBNL1 AlphaScrn	MBNL1 HTRF CS
Cc1ccsc1C(=O)C1CCCN(Cc2c(C)nn(C(C)C)c2C)C1 (stereo unspecified)	32µM*	16%	/	?	41µM*	-26%	-22%
COc1ccc2c3c1OC1C(O)C=CC4C(C2)[N+](C)(C)CCC341 (stereo unspecified)	?	/	5%	-3%	/	/	/
Cc1ccsc1C(=O)C1CCCN(Cc2ccc(-n3cccn3)cc2)C1 (stereo unspecified)	6.3µM*	-5%	6%	0%	3.3µM*	?	18µM*
C[C@@H]1CN([C@@H](C)CO)C(=O)CCCn2nncc2CO[C@@H]1CN(C)C(=O)Oc1cccc2ccccc12	/	/	/	-4%	/	/	/
O=C(O)CCCCC1SCC2NC(=O)NC21 (stereo unspecified)	0.1µM*	1.8µM*	0%	7%	0.041µM*	0.0041µM*	0.015µM*
CC(C)NC(C)C(=O)C12CC3CC(CC(C3)C1)C2 (stereo unspecified)	-7%	0%	-2%	31%	/	/	/
CCn1cc(CN2CCCC(C(=O)c3cccc(OC)c3)C2)c(C)n1 (stereo unspecified)	50µM*	7%	0%	11%	?	-11%	-9%
COc1ccc2nc(NC(=O)CCc3nc(C4=CCN(C)CC4)no3)sc2c1	20µM*	-7%	-2%	0%	?	16µM*	?
CCOCC1(CCc2ccccc2)C(=O)NC(=S)NC1=O	/	/	4%	-6%	/	/	/
C[C@H]1CC[C@@H]2[C@@H](C)[C@H]3C(CC4C5CC=C6CC(O[C@@H]7O[C@H](CO)C(O[C@@H]8O[C@@H](C)[C@H](O)[C@@H](O)[C@H]8O)[C@H](O)[C@H]7O[C@@H]7O[C@@H](C)[C@H](O)[C@@H](O)[C@H]7O)CC[C@]6(C)C5CC[C@@]43C)N2C1 (stereo partly specified)	/	-20%	/	/	/	/	/
CN1CCC2(CC1)C(C#N)=C(N)NC(S)=C2C#N	4µM*	-19%	1%	-9%	33µM*	1%	16µM*
CCCn1cc(CN2CCCC(C(=O)c3cccc(OC)c3)C2)c(C)n1 (stereo unspecified)	2%	2%	0%	4%	/	/	/
